# Assay results from the supplement of paper PMC8728848.
# Many of the other results were omitted from the sample, so the strongest signals are more common in it than they were.
# Columns and labels:
# Assay in all cases: glycan array binding signal (z-score within array); higher = stronger binding
# Details in all cases: glycan notation: IUPAC condensed, linker removed
# [1] = molecular target: Gal3S(b1-4)Glc6S
# Procedure, shortened: (§1)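 Arrays were curated from the Consortium for Functional Glycomics database, 3228 in total, and kept only where the protein sequence was available. Binding is expressed as a within-array Z-score. This score was averaged across arrays of the same protein sequence at different concentrations or buffers and across linkers, and negative values can be read as non-binding.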
# [2] = molecular target: Gal3S6S(b1-4)GlcNAc6S
# Procedure, shortened: as §1
# [3] = molecular target: Gal6S(b1-4)Glc6S
# Procedure, shortened: as §1
# [4] = molecular target: GalNAc3S(b1-4)GlcNAc3S
# Procedure, shortened: as §1
# [5] = molecular target: GlcA3S(b1-3)Gal(b1-4)GlcNAc(b1-2)Man
# Procedure, shortened: as §1
# [6] = molecular target: GlcNAc(b1-2)[GlcNAc(b1-6)]Man(a1-6)[GlcNAc(b1-2)Man(a1-3)]Man(b1-4)GlcNAc(b1-4)[Fuc(a1-6)]GlcNAc
# Procedure, shortened: as §1
# [7] = molecular target: GlcNAc(b1-3)Gal
# Procedure, shortened: as §1
# [8] = molecular target: GlcNAc(b1-6)GalNAc
# Procedure, shortened: as §1
# [9] = molecular target: Kdn(a2-3)Gal(b1-4)[Fuc(a1-3)]GlcNAc
# Procedure, shortened: as §1
# [10] = molecular target: Kdn(a2-6)Gal(b1-4)GlcNAc
# Procedure, shortened: as §1
# [11] = molecular target: Man(a1-2)Man(a1-3)[Man(a1-6)]Man(a1-6)[Man(a1-2)Man(a1-3)]Man(b1-4)GlcNAc(b1-4)GlcNAc
# Procedure, shortened: as §1
# [12] = molecular target: Neu5Ac(a2-3)Gal(b1-3)GlcNAc(b1-2)Man
# Procedure, shortened: as §1
# [13] = molecular target: Neu5Ac(a2-3)Gal(b1-3)GlcNAc(b1-3)GalNAc
# Procedure, shortened: as §1
# [14] = molecular target: Neu5Ac(a2-3)Gal(b1-3)GlcNAc6S
# Procedure, shortened: as §1
# [15] = molecular target: Neu5Ac(a2-3)Gal(b1-3)[Fuc(a1-4)]GlcNAc
# Procedure, shortened: as §1
# [16] = molecular target: Neu5Ac(a2-3)Gal(b1-3)[Neu5Ac(a2-6)]GlcNAc(b1-3)[Fuc(a1-3)[Gal(b1-4)]GlcNAc(b1-6)]Gal(b1-4)Glc
# Procedure, shortened: as §1
# [17] = molecular target: Neu5Ac(a2-3)Gal(b1-4)GlcNAc(b1-2)[Neu5Ac(a2-3)Gal(b1-4)GlcNAc(b1-4)]Man(a1-3)[GlcNAc(b1-4)][Neu5Ac(a2-3)Gal(b1-4)GlcNAc(b1-2)[Neu5Ac(a2-3)Gal(b1-4)GlcNAc(b1-6)]Man(a1-6)]Man(b1-4)GlcNAc(b1-4)GlcNAc
# Procedure, shortened: as §1
# [18] = molecular target: Neu5Ac(a2-3)Gal(b1-4)GlcNAc(b1-3)Gal(b1-4)GlcNAc(b1-3)[Neu5Ac(a2-3)Gal(b1-4)GlcNAc(b1-3)Gal(b1-4)GlcNAc(b1-6)]GalNAc
# Procedure, shortened: as §1
# [19] = molecular target: Neu5Ac(a2-3)Gal(b1-4)[Fuc(a1-3)]GlcNAc(b1-6)[Gal(b1-3)]GalNAc
# Procedure, shortened: as §1
# [20] = molecular target: Neu5Ac(a2-3)Gal6S(b1-4)[Fuc(a1-3)]GlcNAc
# Procedure, shortened: as §1
# [21] = molecular target: Neu5Ac(a2-6)Gal(b1-4)GlcNAc(b1-2)Man(a1-3)[Neu5Ac(a2-6)Gal(b1-4)GlcNAc(b1-2)Man(a1-6)]Man(b1-4)GlcNAc(b1-4)GlcNAc
# Procedure, shortened: as §1
# [22] = molecular target: Neu5Ac(a2-6)Gal(b1-4)GlcNAc(b1-2)Man(a1-6)Man(b1-4)GlcNAc(b1-4)GlcNAc
# Procedure, shortened: as §1
# [23] = molecular target: Neu5Ac(a2-6)Gal(b1-4)GlcNAc(b1-2)Man(a1-6)[Man(a1-3)]Man(b1-4)GlcNAc(b1-4)GlcNAc
# Procedure, shortened: as §1
# [24] = molecular target: Neu5Ac(a2-6)Gal(b1-4)GlcNAc(b1-3)Gal(b1-4)GlcNAc(b1-3)Gal(b1-4)GlcNAc(b1-2)Man(a1-3)[Neu5Ac(a2-6)Gal(b1-4)GlcNAc(b1-3)Gal(b1-4)GlcNAc(b1-3)Gal(b1-4)GlcNAc(b1-2)Man(a1-6)]GalNAc
# Procedure, shortened: as §1
# [25] = molecular target: Neu5Ac(a2-6)Gal(b1-4)GlcNAc(b1-6)GalNAc
# Procedure, shortened: as §1
# [26] = molecular target: Neu5Ac(a2-6)GlcNAc(b1-4)GlcNAc(b1-4)GlcNAc
# Procedure, shortened: as §1
# [27] = molecular target: Neu5Ac(a2-8)Neu5Ac
# Procedure, shortened: as §1
# [28] = molecular target: Neu5Ac(a2-8)Neu5Ac(a2-8)Neu5Ac(a2-3)[GalNAc(b1-4)]Gal(b1-4)Glc
# Procedure, shortened: as §1
binder,measurement,setting,value
Pbx2CASH domain (Cryptococcus neoformans) (protein) GIPGPNRLYRLSGPIIFTAADQEIATYGYPTGSERAVLRVEGRNTATAIQGDCRRCARVSVKNLVVDGNRKKLGRMRDFQLATGLVVLGGNEGQSIQNSWIKNPRGFTAIHIREGDKLQCSGARVEKNEIGPVGEEYDPEKDGDDPEMSPLGRPLADGVSIACRDSFIRDNTFRDNTDAAIVVYCSPGTLIHA,glycan array binding signal (z-score),[1],0.057
same,glycan array binding signal (z-score),[2],1.44
same,glycan array binding signal (z-score),[3],3.18
same,glycan array binding signal (z-score),[4],-0.15
same,glycan array binding signal (z-score),[5],2.57
same,glycan array binding signal (z-score),[6],-0.071
same,glycan array binding signal (z-score),[7],-0.697
same,glycan array binding signal (z-score),[8],-0.438
same,glycan array binding signal (z-score),[9],0.079
same,glycan array binding signal (z-score),[10],-0.478
same,glycan array binding signal (z-score),[11],-0.457
same,glycan array binding signal (z-score),[12],3.35
same,glycan array binding signal (z-score),[13],0.011
same,glycan array binding signal (z-score),[14],-0.247
same,glycan array binding signal (z-score),[15],-0.813
same,glycan array binding signal (z-score),[16],-0.803
same,glycan array binding signal (z-score),[17],0.012
same,glycan array binding signal (z-score),[18],0.079
same,glycan array binding signal (z-score),[19],0.909
same,glycan array binding signal (z-score),[20],-0.748
same,glycan array binding signal (z-score),[21],-0.301
same,glycan array binding signal (z-score),[22],1.6
same,glycan array binding signal (z-score),[23],2.48
same,glycan array binding signal (z-score),[24],4.62
same,glycan array binding signal (z-score),[25],1.05
same,glycan array binding signal (z-score),[26],-0.208
same,glycan array binding signal (z-score),[27],-0.046
same,glycan array binding signal (z-score),[28],3.58
